We go through 69 compounds from PubChem BioAssay AID463173 (ICCB-Longwood Screening Facility, Harvard Medical School, 2010).

Screen size: about 52,000 compounds; about 4,300 (8.3%) were called active. Rule as the data show it: active = survival mostly below about 52% (no sharp cut-off); inactive = mostly above about 56%. The sample as a whole holds a higher share of actives than the screen did.

In the experiment the test system is DeltatarO mutant. Put plainly: growth inhibition of S. aureus wild type versus tarO mutant, primary screen, teichoic acid synthesis inhibitors, RN4220, OD600 (AID 463173). Conditions: OD600, 18 h, active compounds read low, screened at 18.75 µg/mL (by protocol).
In the case of `COc1ccc(-c2ccc3c(N)c(C(=O)NCc4ccc(Cl)cc4)sc3n2)cc1`, the survival is 79% (inactive).
Consider `COc1ccc(NC(=O)c2c(C)oc3ccc(O)c(CN4CCN(Cc5ccccc5)CC4)c23)cc1`, for which the survival was 56% (inactive).
The result for `CCOc1ccc(CCNc2ncnc3onc(C)c23)cc1OCC` reads 71% (inactive); that for `Cc1cc(N2CCCCC2)nc2ccc(NC(=O)/C=C/c3ccc(OCCC(C)C)cc3)cc12`, 56% (inactive); that for `COc1ccc(NC(=O)CCSc2nc(-c3ccco3)cc(C(F)(F)F)n2)cc1OC`, 50% (inactive).
For the compound `CCOc1ccccc1NC(=O)c1nnn(CC(=O)Nc2ccc(OC)c(OC)c2)c1N`, the survival is 91% (inactive).
Regarding `Cc1c(NC(=O)Nc2ccccc2C(F)(F)F)sc2nc3n(c(=O)c12)CCC(C)CC3` (centres undefined), the survival was 83% (inactive).
With `COc1ccc(OC)c(NS(=O)(=O)c2ccc(-c3cc(C)no3)s2)c1`, the survival was 88% (inactive).
On to `CCc1ccccc1NC(=O)Cn1nnc(C(=O)NCc2cccs2)c1N`, for which the survival was 94% (inactive).
The result for `COc1ccccc1-c1cc(C(F)(F)F)nc(S(=O)(=O)CCCC(=O)Nc2cc(Br)ccc2O)n1` reads 45% (active).
Consider `CCCOc1cccc(NC(=O)c2c(-c3ccccc3Cl)noc2C)c1`, for which the survival is 37% (active).
With `COc1ccc2nc(N(Cc3cccnc3)C(=O)c3ccc4c(c3)OCCO4)sc2c1`, the survival is 65% (inactive).
In the case of `CCC(=O)Nc1nnc(S(=O)(=O)N(C)Cc2ccccc2)s1`, the survival was 87% (inactive).
In the case of `COc1ccc(NC(=O)c2cn(-c3ccccc3)nc2-c2ccc(C)cc2)cc1`, the survival is 63% (inactive).
The result for `COc1ccc(-c2[nH]c3ccccc3c2SCCNC(=O)c2cc(OC)c(OC)c(OC)c2)cc1` reads 62% (inactive).
The result for `CCOC(=O)c1ccc(CN(Cc2ccccc2C)S(=O)(=O)c2ccc(F)c(C)c2)cc1` reads 80% (inactive).
As to `CC(C)CCNC(=O)C1CCN(C(=O)c2cc3sccc3n2Cc2ccc(Cl)cc2)CC1`, the survival was 40% (active).
Consider `CCOc1ccc2nc(N3CCC(C(=O)Nc4ccccc4CC)CC3)sc2c1`, for which the survival was 70% (inactive).
For `O=C(CCCn1c(=O)c2cccn2c2ccc(F)cc21)NCc1ccc(Cl)cc1`, the survival was 38% (active).
For `CCOc1ccc(NC(=O)CSc2nc3c(oc4ccccc43)c(=O)n2-c2ccccc2C)cc1` the value was 79% (inactive).
As for `CC(Oc1ccccc1F)C(=O)NCC1(N2CCOCC2)CCCCC1` (centres undefined), the survival was 61% (inactive).
With `O=C1CCc2cc(S(=O)(=O)NCc3ccc(Cl)cc3)cc3c2N1CC3`, the survival is 77% (inactive).
For the compound `COc1ccc(S(=O)(=O)N2CCC(c3nc4ccccc4s3)CC2)cc1OC`, the survival was 86% (inactive).
In the case of `COc1ccccc1Nc1ncc(C(=O)Nc2ccc(OC)c(OC)c2)c2ccccc12`, the survival was 43% (active).
Regarding `Cc1ccc(-c2cnc(NCc3c(F)cccc3Cl)n2C)cc1`, the survival was -4% (active).
The result for `CCOc1ccc(CNC(=O)CSc2nnc(C)c3c(C)n(-c4ccccc4)nc23)cc1` reads 82% (inactive).
In the case of `CC(=O)c1cccc(-n2c(=O)c3c4c(sc3n(CC(=O)Nc3ccccc3F)c2=O)CN(C(C)=O)CC4)c1`, the survival is 123% (inactive).
For `O=C(Nc1ccccc1)c1ccc2c(O)c(S(=O)(=O)c3ccc(Cl)cc3)c(=O)[nH]c2c1` the value was 74% (inactive).
Turning to `Cc1ccc(-n2c(-c3ccc(Br)cc3)nc3c(cnn3-c3ccccc3)c2=O)cc1`, the survival was 39% (active).
Regarding `COc1ccc(NC(=O)CCc2c(C)nc3cc(-c4cccc(F)c4)nn3c2C)cc1Cl`, the survival is 129% (inactive).
For `COc1ccc(-n2ccnc(NCCc3ccc(S(N)(=O)=O)cc3)c2=O)cc1` the value was 66% (inactive).
Regarding `Cc1ccc(-c2cc(C(F)(F)F)c(C#N)c(SCC(=O)O)n2)cc1`, the survival is 66% (inactive).
For `CNC(=S)N1CCN(C(=O)/C(=C/c2ccc(F)cc2)NC(C)=O)CC1`, the survival was 95% (inactive).
For `Cc1cccc(OCCCn2c(CCNC(=O)C(C)(C)C)nc3ccccc32)c1` the value was 77% (inactive); for `CCn1c2ccccc2c2cc(NC(=O)COc3cc(C)ccc3C)ccc21`, 29% (active); for `CCOC(=O)c1cc(C)n(CC2CCC(C(=O)Nc3ccc(C(=O)OC)cc3)CC2)c1C` (centres undefined), 69% (inactive).
In the case of `Cc1ccc(NC(=O)N2CCc3cc(S(=O)(=O)N4CCC(C)CC4)ccc32)cc1`, the survival was 96% (inactive).
For `COc1ccc(C(CC(=O)Nc2cc(OC)c(OC)c(OC)c2)N2Cc3ccccc3C2=O)cc1` (centres undefined) the value was 57% (inactive); for `O=C(Nc1ccc2nc(SCCOc3ccccc3)sc2c1)c1ccco1`, 99% (inactive); for `COc1ccccc1OCC(=O)NCC(c1ccc(Cl)cc1)N1CCCCC1` (centres undefined), 61% (inactive).
For `COc1ccccc1NC(=O)N1CCN(c2cc(-c3ccccc3)nc3ncnn23)CC1` the value was 66% (inactive); for `CCOC(=O)c1c(NC(=O)/C=C/c2ccc(OC)c(OC)c2)sc(C(C)=O)c1C`, 118% (inactive); for `CCNC(=O)c1c(NC(=O)Cc2coc3ccc(CC)cc23)sc2c1CCCC2`, 79% (inactive).
Consider `COc1ccc(-c2cc(C(F)(F)F)nc(SCC(=O)N3CCCCC3)n2)cc1`, for which the survival is 74% (inactive).
As for `Cc1ccc(NC(=O)/C(C#N)=C/c2cn(CC(=O)NCc3ccco3)c3ccccc23)cc1Cl`, the survival is 64% (inactive).
Regarding `CCOc1cccc(C(=O)Nc2c(C(=O)c3ccc(OC)cc3)oc3ccccc23)c1`, the survival is 28% (active).
For `CC(=O)N(Cc1cccnc1)c1nc2ccc(F)cc2s1` the value was 81% (inactive); for `COc1ccc(Cn2ccn(Cc3cccc(C)c3)c(=O)c2=O)cc1`, 109% (inactive).
The result for `CC(=O)Nc1n[nH]c(-c2ccc(C)cc2)c1C` reads 94% (inactive); that for `O=C(Nc1ccccc1)c1ccc(F)cc1`, 76% (inactive).
As for `Cn1c(=O)c2cc(C(=O)NCCCN3CCN(c4cccc(Cl)c4)CC3)sc2c2ccccc21`, the survival was 48% (inactive).
`O=C(Cn1c(C(=O)NCC2CCCO2)cc2sccc21)c1ccccc1` (centres undefined): the survival is 103% (inactive).
With `CCOc1ccc(-c2cccc(NS(=O)(=O)c3ccc(Cl)s3)c2)nn1`, the survival was 92% (inactive).
For the compound `O=C(Cn1nc(-c2ccccc2)c2c(c1=O)CCCC2)Nc1ccc(F)c(Cl)c1`, the survival is 23% (active).
For `O=C(c1cccn1-c1nnc(N2CCCC2)s1)N1CCN(c2ccc(Cl)cc2)CC1` the value was 63% (inactive); for `COc1ccc(CNC(=O)COCc2cc(-c3cccs3)on2)cc1`, 107% (inactive).
Take `COc1cccc(CNc2nc3ccccc3c3nc(-c4cccc(C)c4)nn23)c1`: the survival is 31% (active).
For the compound `O=C(C1CCC1)N1CCc2cc(S(=O)(=O)NCc3ccc(F)cc3)ccc21`, the survival was 93% (inactive).
`CC(C)CCNC(=O)c1cccc(Nc2nc3ccccc3n3nnnc23)c1`: the survival is 39% (active).
With `N#Cc1c(/N=C/N2CCCCC2)sc2c1CCCC2`, the survival is 80% (inactive).
For `CCOC(=O)c1c(Oc2ccc(OC)cc2)nnc(-c2ccccc2)c1-c1ccccc1` the value was 75% (inactive); for `COc1ccc(N(C(=O)COc2ccccc2OC)S(=O)(=O)c2ccc(Cl)cc2)cc1`, 71% (inactive).
With `COc1ccc(-c2noc(COc3cc(C)ccc3C)n2)cc1OC`, the survival is -5% (active).
Consider `Cc1cc(Cl)ccc1OCC(=O)N(Cc1ccc(N(C)C)cc1)C1CCS(=O)(=O)C1` (centres undefined), for which the survival was 39% (active).
For `Cn1cc(-c2cc3n(n2)CCC(=O)N3CCCC(=O)NCc2ccccc2Cl)c2ccccc21`, the survival was 109% (inactive).
`Cc1cccc2c1-c1sc(C(=O)NCCCN3CCN(c4ccccc4F)CC3)cc1CO2`: the survival was 63% (inactive).
For the compound `COc1ccc(OC)c(S(=O)(=O)NCC(c2ccco2)S(=O)(=O)c2ccccc2)c1` (centres undefined), the survival is 94% (inactive).
Turning to `CCOc1cc(C2c3c(-c4ccccc4O)n[nH]c3C(=O)N2CCc2ccccc2)ccc1O` (centres undefined), the survival was 29% (active).
The result for `Cc1ccc2c(=O)cc(C(=O)Nc3c(C(=O)c4ccccc4)oc4ccccc34)oc2c1C` reads 82% (inactive).
